In all, about 6,200 compounds went through this assay and about 2,900 (47%) were called active. The set was probably picked from earlier hits. The list shows a part of the results. Unmarked numbers belong to inactive results. Cut-off read from the data, not from the text of the source: active = inhibition above about 50%; inactive = the rest.

The assay is described as follows: Mycobacterium tuberculosis growth inhibition, primary screen (AID 1259343). Conditions: inhibition: at 10 µM, hits give high values; outcome: 10 uM.
Turning to `CCC(=O)NC(=S)Nc1ccc(C(=O)NC(C)(C)C)cc1`, the inhibition is 37.3%.

For the compound `Cn1cccc1C(=O)NS(=O)(=O)c1ccc(C#N)c(Cl)c1`, the inhibition is 15%.

As for `O=C(NCc1cccc(COCc2ccco2)c1)c1ccccc1`, the inhibition was 14.8%.

For the compound `CN(N=Cc1ccc([N+](=O)[O-])o1)c1ccccc1`, the inhibition was -45.3%.

For `COc1ccc(OCCOc2ccc(C)cc2)cc1`, the inhibition entry is “inactive”.

For the compound `O=S(=O)(Nc1ccc(F)cc1F)c1ccc(Cl)cc1F`, the inhibition is -21.9%.

In the case of `O=C1CSC2=NCN(c3ccc(Cl)c(Cl)c3)CN12`, the inhibition was 71.9% (active).

Regarding `CCC1CCc2c(sc3nc[nH]c(=O)c23)C1` (stereo not drawn), the inhibition is 51.2% (active).

For `Cc1ccc(OCc2cc(C(=O)NCc3nc4ccccc4s3)no2)cc1C`, the inhibition is 92.1% (active).

With `O=C(NCc1ccc(F)cc1)c1c(O)nc2sccn2c1=O`, the inhibition was 59.5% (active).

Regarding `O=C1N(Cc2ccccc2)C(c2ccc(C(F)(F)F)cc2)C1(F)F` (stereo not drawn), the inhibition was 79.7% (active).

Consider `CCOC(=O)c1nn(-c2ccc(C)cc2)c(=O)cc1NC(=O)C1CCCC1`, for which the inhibition was -7.9%.

On to `CN(CC(N)=O)S(=O)(=O)c1cc2cc(Cl)ccc2s1`, for which the inhibition is 90.5% (active).

Consider `CC1CCc2nc(NC(=O)c3ccc([N+](=O)[O-])s3)sc2C1` (stereo not drawn), for which the inhibition is 102% (active).

On to `CCc1ncc(CN2CCC(C(=O)Nc3ccc(Oc4ccccc4F)cc3)CC2)cn1`, for which the inhibition was 86.1% (active).

Turning to `CCOc1ccc(N2C(=O)CSC2c2ccccc2N)cc1` (stereo not drawn), the inhibition is 90.3% (active).

As for `COc1ccc(-c2noc(CSc3nnc(-c4ccc5c(c4)OCO5)o3)n2)cc1OC`, the inhibition was 78.9% (active).

For the compound `Cc1nnsc1C(=O)N1CCCC(C(=O)Nc2cccc(-c3ccc(F)cc3)c2)C1` (stereo not drawn), the inhibition is 17.2%.

Turning to `O=c1oc2ccc(O)cc2s1`, the inhibition is 83.8% (active).

On to `Cc1cc(O)c(S(=O)(=O)c2cc(Cl)c(Cl)cc2Cl)c(=O)[nH]1`, for which the inhibition is 60.9% (active).

Regarding `Nc1c2ccccc2nc2ccccc12` (tested in a mixture with another compound), the inhibition was 90.3% (active).

As for `O=S(=O)(c1ccc(F)cc1)N1CCN(c2ccnc3cc(Cl)ccc23)CC1`, the inhibition was 3.02%.

In the case of `CN(CCC(O)c1ccccc1)C(=O)c1cc(COc2cccc3cnccc23)on1` (stereo not drawn), the inhibition is 48.2%.

As to `COc1cccc(OCc2n[nH]c(=S)o2)c1`, the inhibition is 79.7% (active).

In the case of `COc1ccc2c(=O)c3c(oc2c1)C(=O)N(c1nccs1)C3c1ccccc1` (stereo not drawn), the inhibition is 11.9%.

Take `Clc1ccc(Cn2nnc3c(SCc4cccnc4)ncnc32)cc1`: the inhibition is 43.6%.

On to `CCc1c(C)nc(-n2nc(C)cc2NC(=O)Cc2cccc3ccccc23)[nH]c1=O`, for which the inhibition is 98.5% (active).

In the case of `CCC(C)Nc1nc(-c2ccc(Cl)cc2)cs1` (stereo not drawn), the inhibition was -10.8%.

Take `OCc1cn(-c2ccccc2)nc1-c1cc2ccccc2o1`: the inhibition was 74.7% (active).

In the case of `CN(Cc1nc(-c2cccc(Cl)c2)no1)C1CCCCC1`, the inhibition was 74.3% (active).

On to `CC(C)CNC(=O)CSc1n[nH]c(/C=C/c2ccc(F)cc2)n1`, for which the inhibition was 87% (active).

As to `O=C1c2ccccc2C(=O)C1c1ccnc2ccccc12`, the inhibition was -13.4%.

With `CSc1ccc(NC(=O)c2cn[nH]n2)cc1Cl`, the inhibition is 95.5% (active).

For `CN(C)C(=O)n1nnnc1Cc1ccc(-c2ccccc2)cc1`, the inhibition is 39.2%.

Turning to `Cc1ccccc1N=C1NC(=O)C(Cc2ccccc2[N+](=O)[O-])S1` (stereo not drawn), the inhibition was 56.7% (active).

As for `O=C(Cc1cc(-c2ccc(Cl)cc2)on1)NCCC1=CCCCC1`, the inhibition is 37.4%.

Regarding `O=C1COc2ccc(C3=NNC(=Nc4ccccc4Cl)SC3)cc2N1`, the inhibition was 11.7%.

For `Cc1[nH]c2ccccc2c1N=Nc1ccc(SC(F)F)cc1`, the inhibition is 58.3% (active).

As to `O=S(=O)(Nc1ccc(Cl)cc1)c1ccc(F)c(F)c1F`, the inhibition is 95.7% (active).

Consider `Cc1ccc(Sc2ccc(C(=O)NC3CC3)cn2)cc1`, for which the inhibition was 11.2%.

As to `O=C(c1cc(COc2ccc(-n3cncn3)cc2)on1)N1CCCCO1`, the inhibition entry is “inactive”.

On to `Cc1cccc(C)c1OCc1cc(C(=O)N2CCCC(c3ccccc3)C2)no1` (stereo not drawn), for which the inhibition is 47.2%.

As to `CN(C)c1ccc(CNC(=O)c2ccc3c(c2)CCCC3)cc1`, the inhibition was -5.89%.

`Cc1ccc(C(=O)Nc2cc(C)nn2-c2nc(C)cc(=O)[nH]2)cc1`: the inhibition is 101% (active).

With `Clc1ccc(Cn2ncc3c(N4CCN(c5cccc(Cl)c5)CC4)ncnc32)cc1`, the inhibition is 14.4%.

As for `COc1ccccc1-c1cc(=O)c2cccc(OC)c2o1`, the inhibition is -0.59%.

`CCCCCN(C)C(=O)c1cc(-c2ccc3ccccc3c2)on1`: the inhibition was 94% (active).

Turning to `CCCC(C)c1nnc(NC(=O)c2cnc(-c3ccccn3)nc2)s1` (stereo not drawn), the inhibition is -2.11%.

Consider `Cc1cc(=O)[nH]c(-n2nc(C)cc2NC(=O)/C=C/c2ccc3c(c2)OCO3)n1`, for which the inhibition is 101% (active).

With `O=S(=O)(Nc1nc2ccccc2s1)c1cccs1`, the inhibition was -38.3%.

Regarding `Fc1ccccc1Cn1nnc(-c2ccc(Br)cc2)n1`, the inhibition is 94.7% (active).

On to `O=C(CN1CCCC1c1ccccc1)Nc1cc(F)cc(F)c1` (stereo not drawn), for which the inhibition was 2.2%.

Take `c1ccc(-c2ccc(C(c3ccccc3)n3ccnc3)cc2)cc1` (stereo not drawn): the inhibition is 79.7% (active).

For the compound `CC(=O)Nc1cc(C)nn1-c1nc(C)c(C)c(=O)[nH]1`, the inhibition is 101% (active).

Regarding `CN(c1cccc(O)c1)S(=O)(=O)c1ccc2c(c1)OCCCO2`, the inhibition was 52.4% (active).

For the compound `O=C(Nc1cc(F)c(N2CCCC2)c(F)c1)C1CC1c1cccnc1` (stereo not drawn), the inhibition was 32.7%.

Regarding `CC1CCCCC1NC(=O)Cn1ccc(C(F)(F)F)n1` (stereo not drawn), the inhibition was 94.9% (active).

On to `CC(Cl)C(=O)N1CCC(Cc2ccc(C(F)(F)F)cc2)CC1` (stereo not drawn), for which the inhibition is 90.3% (active).

On to `Cc1c(C(=O)NCc2ccc(Cl)c(Cl)c2)sc(=O)n1Cc1ccc(F)cc1`, for which the inhibition was 17.9%.

Consider `O=C(CCSc1ccc(C(F)(F)F)cn1)Nc1c(Cl)cccc1Cl`, for which the inhibition is 20.9%.

Turning to `N#Cc1cccc(OCc2noc(-c3ccsc3)n2)c1`, the inhibition was 34.2%.

For the compound `COc1ccc(C(=O)Nc2cnn(C(C)(C)C)c2)c(O)c1`, the inhibition was -6.01%.

`COc1ccccc1OCc1coc(-c2ccc(C)cc2C)n1`: the inhibition is 40.9%.

For `O=C(NCC(F)(F)F)c1cc(-c2ccccc2Cl)n[nH]1`, the inhibition is 30.1%.

For the compound `O=c1[nH]c(CN2CCCC2c2cccs2)nc2scc(-c3ccco3)c12` (stereo not drawn), the inhibition was 85% (active).

For the compound `CN=c1scc(-c2ccccc2Br)n1N=Cc1cccc(O)c1`, the inhibition was 28.8%.

For the compound `CC(C)OCCCNC(=O)Cc1cc(-c2cc3ccccc3o2)on1`, the inhibition was 90.9% (active).

With `Nc1c(C(=O)c2ccc(Br)s2)oc2ccccc12`, the inhibition was 43.5%.

As to `O=S(=O)(NC1CCCc2ccccc21)c1ccc(Br)cc1` (stereo not drawn), the inhibition is 10.2%.

Turning to `C[C@@H]1[C@H]2C[C@@H](C[C@H]1NC(=O)c1ccc(Nc3cccc(C(F)(F)F)c3)nc1)C2(C)C`, the inhibition is 6.48%.

In the case of `Cc1ccc(CC2CC(=O)N(C3CCCCC3)C2=O)cc1` (stereo not drawn), the inhibition is 36.3%.

With `COc1ccc2oc(=Nc3cccc(C#N)c3)c(-c3nc4ccccc4[nH]3)cc2c1`, the inhibition is -9.36%.

For the compound `c1ccc(CCc2noc(CN3CCN(c4nc5ccccc5s4)CC3)n2)cc1`, the inhibition is 89.5% (active).

On to `NC(CCCc1ccccc1)c1ccccc1` (stereo not drawn), for which the inhibition is 15.7%.

With `O=c1oc2ccccc2c(O)c1C(c1ccc2c(c1)OCO2)c1c(O)c2ccccc2oc1=O`, the inhibition is 54.4% (active).

As to `O=[N+]([O-])c1ccc(NS(=O)(=O)c2ccc(Br)cc2)cc1`, the inhibition is 58.1% (active).

Regarding `O=C(Cc1cnn(-c2ccccc2)c1)NCC1CCCCC1`, the inhibition is 45%.

`O=C1OCC(CO)(CO)N=C1NNc1cc(Cl)ccc1Cl`: the inhibition is 91.9% (active).

For the compound `O=C(COCc1ccccc1)N(Cc1ccccc1)Cc1nc2cc(Cl)ccc2o1`, the inhibition is -20.6%.

Consider `CC1CCCC(C)N1CCNc1ccc2c(-c3ccc(F)cc3)noc2n1` (stereo not drawn), for which the inhibition is 47.2%.

As for `Cc1cc(-c2nc3c(C)cccc3o2)ccc1NC(=O)C(C)C`, the inhibition was 58.5% (active).

Regarding `CC(CC(=O)Nc1ccccc1-c1nn[nH]n1)CC(C)(C)C` (stereo not drawn), the inhibition is -15.1%.

With `CC(C)(C)n1cccc(/C=N\NC(N)=S)c1=S`, the inhibition was -2.91%.

As for `COc1ccc(Oc2ccc(C(=O)NCCN3CCNC3=O)cc2)cc1`, the inhibition is 73.9% (active).

`CN(CCCOc1ccccc1Cl)S(=O)(=O)NCc1ccccc1`: the inhibition was 56.2% (active).

With `COc1ccc(C(=O)NCC2CCCCC2)cc1F`, the inhibition is 70.9% (active).

Turning to `CCOc1ccc(N=Cc2cccc([N+](=O)[O-])c2)cc1`, the inhibition is 96.3% (active).

`COc1ccc(NC(=O)CSCc2ccccn2)cc1OC(F)F`: the inhibition is 17.9%.

On to `O=C1OCC(CO)(CO)N=C1NNc1ccc(Cl)c(Cl)c1`, for which the inhibition is 87.5% (active).

For the compound `Cc1nnc(SCc2ccc(C(=O)NCc3ccncc3)cc2)n1-c1ccc(F)cc1`, the inhibition is -8.13%.

`O=C(Cc1cc(-c2cc3ccccc3o2)on1)N1CCCCC1`: the inhibition is 22.8%.

As to `Clc1ccc(CCCc2nc3ccc(Cl)cc3[nH]2)c(Cl)c1`, the inhibition was 99.6% (active).

As for `Cc1cc(C)nc(NN=Cc2cc(Br)cc(Br)c2O)n1`, the inhibition was 102% (active).

Regarding `CCN1CCN(C(C)CNc2nc3ccccc3s2)CC1` (stereo not drawn), the inhibition is -41.8%.

Take `CC(C)c1ccc(NC(=O)CCN2CCN(CC3CCCO3)CC2)cc1` (stereo not drawn): the inhibition is 83.5% (active).

Consider `CCc1nnsc1C(=O)Nc1cc(F)c(N2CCCC2)c(F)c1`, for which the inhibition is 37.1%.

`O=C(Nc1ccc(Cl)nc1)N1CCC(COCc2ccccc2)C1` (stereo not drawn): the inhibition was 95% (active).

As for `Cc1ccn2c(=O)nc(SCc3ccc(Cl)c(Cl)c3)nc2c1`, the inhibition was 59% (active).

With `CC(C)NC(=O)CCC1CCCCC1`, the inhibition is 103% (active).

As for `CC(=O)Nc1cccc2c1NCCC2`, the inhibition is -0.59%.

As for `C(=C\c1ccccc1)/CNc1ccc2c(c1)OCCO2`, the inhibition is -42.5%.

Take `CC(Nc1nccc(C(F)(F)F)n1)c1ccc(C#N)cc1` (stereo not drawn): the inhibition was 22.5%.

As for `COc1c(Cl)cc(NC(=O)C2CC(=O)N(C)C2)cc1Cl` (stereo not drawn), the inhibition was 43.6%.

By inhibition is commonly meant the change of the read-out against control, counted positive when it falls.
